# Targets with a hit are over-represented here; the source holds about 7,900 in all. About 0.6% of all pairs of compound and target were hits. A number with no mark means an inactive call.
# Assays:
# Test in all cases: log2 fold change, soluble protein after heating vs DMSO (PISA); higher = thermal stabilisation; K562 cells, 10 uM, 30 min; active = over 0.2 and 3.5 SD of the protein, either way, in both replicates (recomputed)
# [1] = compound: NC(=O)Nc1cc(-c2cccc(F)c2)sc1C(=O)N[C@H]1CCCNC1
# Procedure, shortened: (§1)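 K562 cells at 2×10^6 cells/mL were exposed to 10 μM compound for 30 min, then aliquots were heated for 3 min across 48°C-58°C, pooled, and extracted in PBS containing 0.5% NP-40 at 4°C. The supernatant after 21,000xg for 90 min was taken as soluble protein and measured by TMTpro 16plex LC-MS/MS with channel sums equalised. Thermal stability is reported relative to control samples, with values from duplicates. Fold changes are given on a log2 scale.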
# [2] = compound: NC(=O)c1cnc(N[C@@H]2CCCC[C@@H]2N)nc1Nc1cccc(-n2nccn2)c1
# Procedure, shortened: as §1
# [3] = compound: NC1(c2ccc(-c3nc4ccn5c(=O)[nH]nc5c4cc3-c3ccccc3)cc2)CCC1
# Procedure, shortened: as §1
# [4] = compound: NCC(=O)Nc1ccc(-n2nc(C(F)(F)F)cc2-c2ccc3c(ccc4ccccc43)c2)cc1
# Procedure, shortened: as §1
# [5] = compound: Nc1ccccc1NC(=O)c1ccc(CNC(=O)OCc2cccnc2)cc1 [entinostat]
# Procedure, shortened: as §1
# [6] = compound: O=C(CCCCCCC(=O)Nc1ccccc1)NO [vorinostat]
# Procedure, shortened: as §1
# [7] = compound: O=C(CCCCCCNC(=O)c1cnc(N(c2ccccc2)c2ccccc2Cl)nc1)NO [citarinostat]
# Procedure, shortened: as §1
# [8] = compound: O=C(O)c1ccc2c(c1)nc(Nc1cccc(Cl)c1)c1ccncc12 [silmitasertib]
# Procedure, shortened: as §1
# [9] = compound: O=C1NC(=O)C(c2cnc3ccccn23)=C1c1cn2c3c(cc(F)cc13)CN(C(=O)N1CCCCC1)CC2
# Procedure, shortened: as §1
# [10] = compound: c1cc(OCCN2CCCCC2)cc(-c2n[nH]c3ccc(-c4nnc[nH]4)cc23)c1
# Procedure, shortened: as §1
# [11] = compound: c1cn2cc(-c3ccc4cn[nH]c4c3)nc(Nc3ccc(N4CCOCC4)cc3)c2n1 [entospletinib]
# Procedure, shortened: as §1
# UniProt P55196, sequence (P55196 whole entry, looked up): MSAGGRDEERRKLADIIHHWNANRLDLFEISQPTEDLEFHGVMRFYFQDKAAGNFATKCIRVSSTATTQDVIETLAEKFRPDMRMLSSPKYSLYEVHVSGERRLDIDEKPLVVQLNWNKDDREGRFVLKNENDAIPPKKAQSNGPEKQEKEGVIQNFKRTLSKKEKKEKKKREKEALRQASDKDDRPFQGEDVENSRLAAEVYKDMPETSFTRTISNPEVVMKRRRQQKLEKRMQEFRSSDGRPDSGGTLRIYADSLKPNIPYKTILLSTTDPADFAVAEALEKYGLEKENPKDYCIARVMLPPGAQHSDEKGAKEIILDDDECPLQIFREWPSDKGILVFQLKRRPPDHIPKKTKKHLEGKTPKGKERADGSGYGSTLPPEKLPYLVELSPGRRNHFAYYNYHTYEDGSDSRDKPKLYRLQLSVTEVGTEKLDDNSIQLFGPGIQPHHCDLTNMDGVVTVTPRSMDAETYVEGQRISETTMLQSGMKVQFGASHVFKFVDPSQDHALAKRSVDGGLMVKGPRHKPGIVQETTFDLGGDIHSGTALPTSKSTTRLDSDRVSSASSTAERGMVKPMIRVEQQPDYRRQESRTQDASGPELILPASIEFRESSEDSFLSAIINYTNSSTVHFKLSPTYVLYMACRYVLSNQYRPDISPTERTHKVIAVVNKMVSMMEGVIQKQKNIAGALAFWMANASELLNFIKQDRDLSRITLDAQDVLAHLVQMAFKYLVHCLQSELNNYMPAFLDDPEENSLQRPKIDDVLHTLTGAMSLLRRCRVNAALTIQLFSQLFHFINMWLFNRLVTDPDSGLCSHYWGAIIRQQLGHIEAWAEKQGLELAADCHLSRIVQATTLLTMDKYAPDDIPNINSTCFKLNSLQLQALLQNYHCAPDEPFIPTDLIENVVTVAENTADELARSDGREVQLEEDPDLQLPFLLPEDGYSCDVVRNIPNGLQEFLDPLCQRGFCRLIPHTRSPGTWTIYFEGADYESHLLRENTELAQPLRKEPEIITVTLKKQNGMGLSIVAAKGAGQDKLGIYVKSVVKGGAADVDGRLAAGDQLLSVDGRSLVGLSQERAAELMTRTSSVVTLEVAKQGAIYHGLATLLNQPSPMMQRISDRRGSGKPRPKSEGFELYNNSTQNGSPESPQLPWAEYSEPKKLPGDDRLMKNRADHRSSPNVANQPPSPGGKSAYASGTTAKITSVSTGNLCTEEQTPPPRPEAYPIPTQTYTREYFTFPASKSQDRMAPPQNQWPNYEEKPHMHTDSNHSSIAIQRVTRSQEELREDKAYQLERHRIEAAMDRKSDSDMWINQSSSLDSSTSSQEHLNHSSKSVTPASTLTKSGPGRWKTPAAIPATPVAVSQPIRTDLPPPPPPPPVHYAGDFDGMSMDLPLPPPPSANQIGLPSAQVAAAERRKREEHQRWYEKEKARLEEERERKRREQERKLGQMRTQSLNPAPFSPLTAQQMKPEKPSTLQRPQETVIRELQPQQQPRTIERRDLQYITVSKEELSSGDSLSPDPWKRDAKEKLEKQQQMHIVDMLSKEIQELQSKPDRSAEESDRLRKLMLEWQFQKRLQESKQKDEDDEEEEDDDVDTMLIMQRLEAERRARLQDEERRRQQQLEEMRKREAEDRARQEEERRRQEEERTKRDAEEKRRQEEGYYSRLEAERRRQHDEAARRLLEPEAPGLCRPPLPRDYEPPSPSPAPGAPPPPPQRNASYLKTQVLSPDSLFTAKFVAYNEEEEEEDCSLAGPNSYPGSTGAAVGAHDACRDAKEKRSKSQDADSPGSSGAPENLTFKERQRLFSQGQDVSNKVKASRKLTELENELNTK
# UniProt Q9UI12, sequence (Q9UI12 whole entry, looked up): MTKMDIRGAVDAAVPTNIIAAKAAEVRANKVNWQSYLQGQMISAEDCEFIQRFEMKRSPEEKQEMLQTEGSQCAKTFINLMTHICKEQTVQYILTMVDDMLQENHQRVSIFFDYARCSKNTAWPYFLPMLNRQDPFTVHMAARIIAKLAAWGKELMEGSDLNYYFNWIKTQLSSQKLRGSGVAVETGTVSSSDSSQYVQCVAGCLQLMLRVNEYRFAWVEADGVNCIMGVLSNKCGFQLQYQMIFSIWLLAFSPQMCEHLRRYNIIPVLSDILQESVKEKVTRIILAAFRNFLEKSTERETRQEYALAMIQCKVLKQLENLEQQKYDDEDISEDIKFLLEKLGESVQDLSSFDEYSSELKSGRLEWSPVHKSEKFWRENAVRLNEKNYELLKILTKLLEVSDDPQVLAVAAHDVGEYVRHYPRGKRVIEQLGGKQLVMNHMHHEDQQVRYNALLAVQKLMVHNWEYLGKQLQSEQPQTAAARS
# UniProt Q07960, sequence (Q07960 whole entry, looked up): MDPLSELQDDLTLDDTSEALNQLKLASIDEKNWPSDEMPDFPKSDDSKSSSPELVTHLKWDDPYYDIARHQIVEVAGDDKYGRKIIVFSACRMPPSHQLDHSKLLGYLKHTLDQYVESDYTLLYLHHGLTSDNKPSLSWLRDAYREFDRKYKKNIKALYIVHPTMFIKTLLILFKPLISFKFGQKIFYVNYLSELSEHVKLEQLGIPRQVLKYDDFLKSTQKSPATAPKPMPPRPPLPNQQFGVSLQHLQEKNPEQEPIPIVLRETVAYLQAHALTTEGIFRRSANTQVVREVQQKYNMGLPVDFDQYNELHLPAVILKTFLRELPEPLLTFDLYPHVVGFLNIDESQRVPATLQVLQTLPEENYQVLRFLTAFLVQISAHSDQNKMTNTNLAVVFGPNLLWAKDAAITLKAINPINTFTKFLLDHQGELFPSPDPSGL
# UniProt O00244, sequence (O00244 whole entry, looked up): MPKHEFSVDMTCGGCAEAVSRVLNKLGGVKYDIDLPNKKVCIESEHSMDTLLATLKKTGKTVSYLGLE
# UniProt Q9BR61, sequence (Q9BR61 whole entry, looked up): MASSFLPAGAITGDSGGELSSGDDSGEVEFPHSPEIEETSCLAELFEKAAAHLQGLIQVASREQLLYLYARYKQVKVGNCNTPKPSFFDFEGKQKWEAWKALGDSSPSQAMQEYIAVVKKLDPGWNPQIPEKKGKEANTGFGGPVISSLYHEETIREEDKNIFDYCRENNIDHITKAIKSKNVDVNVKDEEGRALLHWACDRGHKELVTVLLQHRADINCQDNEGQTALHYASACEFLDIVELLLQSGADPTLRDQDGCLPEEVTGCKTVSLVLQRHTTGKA
# UniProt P40616, sequence (P40616 whole entry, looked up): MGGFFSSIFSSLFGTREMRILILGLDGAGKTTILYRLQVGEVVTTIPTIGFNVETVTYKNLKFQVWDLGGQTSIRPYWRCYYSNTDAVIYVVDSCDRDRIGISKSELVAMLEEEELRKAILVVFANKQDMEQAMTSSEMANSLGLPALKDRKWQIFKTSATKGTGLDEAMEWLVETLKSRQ
# UniProt Q9UKV5, sequence (Q9UKV5 whole entry, looked up): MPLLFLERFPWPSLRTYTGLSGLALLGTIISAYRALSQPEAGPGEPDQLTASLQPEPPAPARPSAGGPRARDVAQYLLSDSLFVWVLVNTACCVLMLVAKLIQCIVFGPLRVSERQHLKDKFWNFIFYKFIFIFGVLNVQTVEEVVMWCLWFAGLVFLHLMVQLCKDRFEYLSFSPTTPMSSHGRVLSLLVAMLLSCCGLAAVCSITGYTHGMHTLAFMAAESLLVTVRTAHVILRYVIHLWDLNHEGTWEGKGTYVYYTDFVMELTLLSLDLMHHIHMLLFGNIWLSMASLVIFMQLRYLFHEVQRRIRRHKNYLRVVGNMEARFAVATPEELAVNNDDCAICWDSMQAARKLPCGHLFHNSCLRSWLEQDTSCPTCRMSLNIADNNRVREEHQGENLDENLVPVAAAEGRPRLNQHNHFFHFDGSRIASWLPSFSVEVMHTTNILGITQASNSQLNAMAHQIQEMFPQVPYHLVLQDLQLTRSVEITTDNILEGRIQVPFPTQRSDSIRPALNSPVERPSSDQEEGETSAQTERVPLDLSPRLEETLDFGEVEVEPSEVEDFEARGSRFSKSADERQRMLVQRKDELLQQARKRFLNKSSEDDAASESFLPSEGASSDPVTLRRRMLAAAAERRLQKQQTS
# UniProt Q9UJX6, sequence (Q9UJX6 whole entry, looked up): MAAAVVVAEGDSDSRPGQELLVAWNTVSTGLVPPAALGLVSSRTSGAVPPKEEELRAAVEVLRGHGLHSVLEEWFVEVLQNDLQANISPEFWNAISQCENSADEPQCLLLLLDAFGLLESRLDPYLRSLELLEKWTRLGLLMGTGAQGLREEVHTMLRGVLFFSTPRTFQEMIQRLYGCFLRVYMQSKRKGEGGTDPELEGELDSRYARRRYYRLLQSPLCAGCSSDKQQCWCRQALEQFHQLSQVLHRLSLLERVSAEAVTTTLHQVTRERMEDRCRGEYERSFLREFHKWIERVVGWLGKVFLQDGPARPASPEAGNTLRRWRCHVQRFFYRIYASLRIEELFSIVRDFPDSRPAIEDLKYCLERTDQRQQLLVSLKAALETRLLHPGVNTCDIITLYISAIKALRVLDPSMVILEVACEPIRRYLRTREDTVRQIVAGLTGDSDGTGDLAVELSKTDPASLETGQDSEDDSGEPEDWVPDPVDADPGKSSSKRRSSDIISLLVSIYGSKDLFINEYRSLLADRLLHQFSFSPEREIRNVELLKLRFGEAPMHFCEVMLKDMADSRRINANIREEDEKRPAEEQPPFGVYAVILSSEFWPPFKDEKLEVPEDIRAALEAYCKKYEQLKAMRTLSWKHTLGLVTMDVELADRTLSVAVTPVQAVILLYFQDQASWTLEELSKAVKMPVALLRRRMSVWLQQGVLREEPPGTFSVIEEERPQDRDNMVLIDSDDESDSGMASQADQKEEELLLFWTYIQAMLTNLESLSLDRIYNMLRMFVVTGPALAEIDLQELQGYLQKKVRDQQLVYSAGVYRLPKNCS
# UniProt Q9Y3D8, sequence (Q9Y3D8 whole entry, looked up): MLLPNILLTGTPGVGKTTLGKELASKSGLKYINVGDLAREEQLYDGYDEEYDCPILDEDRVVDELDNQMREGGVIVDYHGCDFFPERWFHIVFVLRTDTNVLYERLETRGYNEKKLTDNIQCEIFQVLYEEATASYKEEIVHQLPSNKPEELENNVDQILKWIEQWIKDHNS
Target,log2 fold change [1],log2 fold change [2],log2 fold change [3],log2 fold change [4],log2 fold change [5],log2 fold change [6],log2 fold change [7],log2 fold change [8],log2 fold change [9],log2 fold change [10],log2 fold change [11]
ACBD6 (UniProt Q9BR61),-0.089,-0.077,-0.006,0.001,-0.048,0.086,0.084,0.134,0.022,0.271,0.035
ACADVL isoform 3 (UniProt P49748),-0.025,-0.036,-0.021,-0.032,0,-0.019,0.043,-0.015,-0.014,-0.028,0.002
ADD2 (UniProt P35612),0.048,0.039,0.036,0.024,-0.038,0.023,0.024,-0.054,-0.092,0.013,-0.008
AMFR (UniProt Q9UKV5),-0.024,-0.128,-0.115,-0.075,0.051,0.055,0.012,0.07,-0.032,0.021,-0.059
ATOX1 (UniProt O00244),0.175,0.273,-0.032,0.03,0.081,-0.018,0.091,-0.105,-0.081,-0.004,-0.005
ANAPC2 (UniProt Q9UJX6),0.079,-0.025,-0.063,-0.023,0.02,0.074,0.124,0.087,0.027,-0.049,-0.001
ATP6V0A2 (UniProt Q9Y487),-0.002,-0.072,-0.143,-0.024,0.021,0,0.036,0.079,0.061,-0.043,0.009
ATP1A4 (UniProt Q13733),0.023,0.069,0.059,-0.03,-0.001,-0.002,0.121,0.007,0.176,-0.088,-0.065
ARHGAP1 (UniProt Q07960),-0.068,-0.048,-0.003,-0.051,0.016,0.012,0.009,0.014,-0.024,-0.093,0.011
ATF1 (UniProt P18846),0.038,0.096,0.063,0.127,0.066,-0.102,0.144,-0.146,0.372 (active),-0.091,-0.006
AGPS (UniProt O00116),-0.013,0.007,-0.112,0,0.023,0.045,0.058,0.011,-0.107,-0.011,0.008
AIFM2 (UniProt Q9BRQ8),0.016,-0.019,0.034,-0.02,-0.01,-0.053,0.046,0.03,0.047,-0.034,0.01
AK6 (UniProt Q9Y3D8),-0.034,-0.072,-0.043,-0.138,0.145,0.074,0.103,0.058,-0.051,-0.009,-0.048
ARL1 (UniProt P40616),0.142,0.055,-0.173,-0.019,0.031,0.149,0.161,0.006,0.04,0.007,-0.139
ATP6V1H (UniProt Q9UI12),0,-0.141,-0.201,-0.094,0.046,0.032,0.031,0.005,0.025,-0.062,0.004
BTBD6 (UniProt Q96KE9),0.054,0.102,0.469,0.199,-0.039,0.081,0.273,-0.352,-0.011,0.118,0.056
ACO2 (UniProt Q99798),0.017,-0.04,-0.142,-0.012,0.039,0.023,0.057,0.001,-0.058,-0.042,-0.008
ARL6IP6 (UniProt Q8N6S5),-0.085,-0.125,-0.073,-0.015,-0.021,-0.007,-0.058,-0.014,0.011,-0.059,-0.091
ATP1B3 (UniProt P54709),-0.065,-0.011,0.066,0.004,-0.041,-0.007,0.037,0.002,-0.057,-0.088,-0.031
BYSL (UniProt Q13895),-0.012,0.053,-0.052,0.062,0.046,0.058,-0.007,0.085,0.068,0.001,-0.065
ARGLU1 (UniProt Q9NWB6),-0.089,0.01,0.168,-0.08,-0.071,-0.061,0.026,-0.245,0.319,-0.208,-0.013
AFDN isoform 1 (UniProt P55196),-0.016,0.048,-0.043,-0.031,0.047,-0.033,0.079,0.002,-0.054,-0.141,-0.028
BST2 (UniProt Q10589),0.031,0.02,0.003,0.132,0.03,-0.026,-0.058,0.009,0.112,-0.092,-0.009
ARFGAP2 (UniProt Q8N6H7),-0.007,-0.097,-0.08,-0.014,0.037,-0.017,0.015,0.017,-0.016,-0.035,0.007
ATP12A isoform 2 (UniProt P54707),-0.115,0.049,0.075,0.003,-0.072,-0.035,-0.033,-0.033,-0.032,-0.037,-0.003
BRAP (UniProt Q7Z569),0.056,-0.063,-0.113,-0.015,0.003,0.069,0.037,0.073,0.124,0.064,0.002
ATP1A1 (UniProt P05023),-0.055,0.093,0.116,0.07,-0.04,0.03,-0.003,-0.062,-0.077,0.003,0.002
